Source: PubChem BioAssay
Hits are enriched below; roughly 18% of the tested compounds scored in any of these assays.
TDP1 cell noCPT – qHTS for Inhibitors of human tyrosyl-DNA phosphodiesterase 1 (TDP1): qHTS in cells in absence of CPT; DT40 Tdp1-/- hTDP1 cells, no CPT, ATP luminescence, 48 h; Potency, µM (highest dose often 46.2 µM), inactives show top-dose activity change, negative = growth inhibition, usual class: inhibitors; 420,000 tested, 15% active; AID 686978, 2013; further: potency means the concentration at half of the fitted maximal effect; on the % scale 0 is the no-effect control and ±100 the full control effect; nearly all actives have a fitted effect of over 55% in size
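A cellular qHTS used chicken DT40 cells lacking endogenous Tdp1 but carrying stably transfected human TDP1. Compounds were applied without camptothecin, and cell growth kinetics were judged by ATP-dependent luminescence after ≥48 hr.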
TDP1 cell CPT – qHTS for Inhibitors of human tyrosyl-DNA phosphodiesterase 1 (TDP1): qHTS in cells in presence of CPT; chicken DT40 Tdp1-/-;hTDP1 cells + 20 nM CPT, ATP luminescence, 48 h; Potency, µM (series often up to 46.2 µM), for the others: at the top dose activity change, negative = growth inhibition, actives largely listed as inhibitors; 420,000 tested, 12% active; further: potency means the concentration at half of the fitted maximal effect; on the % scale 0 is the no-effect control and ±100 the full control effect; nearly all actives have a fitted effect of over 55% in size
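Cell growth measured by CellTiter-Glo luminescence after a minimum 48 h, 37 C compound exposure with 20 nM CPT in Tdp1-knockout DT40 cells stably expressing hTDP1, seeded 400/well; qHTS titration format.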
TGFb inhibitor – qHTS for Inhibitors of TGF-b; AID 588855, 2011; 410,000 tested, 1.2% active; HepG2 CAGA-GFP TGF-b/SMAD3 reporter, GFP fluorescence, 18 h; TGF-beta stimulated, 500 pg/mL final; Potency, µM (series often up to 46.1 µM), for inactives: at the top dose activity, negative = inhibition, hits mostly inhibitors; further: potency means the concentration at half of the fitted maximal effect; on the % scale 0 is the no-effect control and ±100 the full control effect; nearly all actives have a fitted effect of over 65% in size
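HEPG2 CAGA-GFP cells (1000/well, DMEM with 1% FBS) were pre-incubated 2 h at 37 degrees C, given compound by pin tool, then stimulated with TGF-beta at 500 pg/mL final for 18 h before per-cell GFP fluorescence imaging.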
IL-1B inflam inh – qHTS for Inhibitors of Inflammasome Signaling: IL-1-beta AlphaLISA Primary Screen. THP-1 LPS/ATP IL-1B secretion, AlphaLISA, 16 h; hits give low values. activity change, % at 57.5 µM. 360,000 tested, 4.7% active; in the data active means activity change below about -50%; inconclusive means mostly about -30% to -49%; further: on the % scale 0 is the no-effect control and ±100 the full control effect
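THP-1 cells pretreated 1 hr with compounds (up to 57.5 uM final), then stimulated with LPS (250 ng/mL final) plus ATP (1.25 mM final); secreted IL-1B measured by AlphaLISA after 16 hr, decreased signal indicating inhibition.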
TDP1 block – qHTS Assay for Inhibitors of Tyrosyl-DNA Phosphodiesterase (TDP1); Tyrosyl-DNA phosphodiesterase 1 (Homo sapiens), Q9NUW8; recombinant TDP1, AlphaScreen DNA substrate cleavage; Potency, µM (highest dose often 130 µM), for inactives: top-dose activity change, negative = inhibition, most hits filed as inhibitors; 350,000 tested, 0.28% active; further: potency means the concentration at half of the fitted maximal effect; on the % scale 0 is the no-effect control and ±100 the full control effect; nearly all actives have a fitted effect of over 40% in size
Target sequence (Q9NUW8 whole entry, looked up): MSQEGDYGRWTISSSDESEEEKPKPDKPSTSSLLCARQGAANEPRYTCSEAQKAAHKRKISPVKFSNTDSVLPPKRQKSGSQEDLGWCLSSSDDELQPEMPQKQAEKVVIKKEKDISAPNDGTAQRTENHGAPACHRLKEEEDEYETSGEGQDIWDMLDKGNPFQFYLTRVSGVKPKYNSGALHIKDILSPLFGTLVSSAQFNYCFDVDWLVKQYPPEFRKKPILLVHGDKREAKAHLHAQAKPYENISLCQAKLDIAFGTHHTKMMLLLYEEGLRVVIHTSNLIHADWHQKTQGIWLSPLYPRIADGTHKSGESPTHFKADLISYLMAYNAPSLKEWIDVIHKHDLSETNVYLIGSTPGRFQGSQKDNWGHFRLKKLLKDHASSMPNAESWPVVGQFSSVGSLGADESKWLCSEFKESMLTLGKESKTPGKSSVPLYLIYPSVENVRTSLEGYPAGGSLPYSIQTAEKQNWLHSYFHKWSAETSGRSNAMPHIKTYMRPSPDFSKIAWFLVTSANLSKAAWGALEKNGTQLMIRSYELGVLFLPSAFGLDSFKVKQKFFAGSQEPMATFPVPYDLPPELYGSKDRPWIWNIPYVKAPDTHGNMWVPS
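Steps: enzyme plus compound, 15 min RT; add biotin/phosphotyrosine-FITC oligonucleotide (15 nM final), react 5 min; add donor/acceptor beads (10 ug/ml final), 10 min; read AlphaScreen. Tdp1 at 1 nM final.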
HepG2 tox – qHTS for Inhibitors of TGF-b: Cytotox Counterscreen. HepG2 CAGA-GFP viability, ATP luminescence, 18 h. 410,000 tested, 0.76% active. Potency, µM (series often up to 46.1 µM), without a hit: at the top dose activity change, negative = cytotoxicity, usual class: cytotoxic; further: potency means the concentration at half of the fitted maximal effect
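CellTiter-Glo luminescence gave cytotoxicity after 18 hours at 37 degrees C. The cells were HepG2 CAGA-GFP in 1% FBS DMEM, stimulated with 500 pg/mL TGF-beta after compound addition. %Activity was normalised to no-cell wells (complete cell-killing) and DMSO (no toxicity), and curves were fitted and classified.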
The depositor's hits bear a star; i = inactive; ? = inconclusive; / = no result shown; [ ] = remark or other dose. Unless noted, the call rests on the fitted dose curve; in most records, active means well fitted curve in the direction sought with a large enough effect; inconclusive means small, poorly fitted or top-dose-only effect, or another doubt; inactive means no such curve, though single readings can be large; an effect the other way counts as inactive or inconclusive.

SMILES	TDP1 cell noCPT	TDP1 cell CPT	TGFb inhibitor	IL-1B inflam inh	TDP1 block	HepG2 tox
Cc1cccc(C(=O)NCCc2nc3ccccc3n2Cc2ccc(Cl)cc2)c1	?	20.6µM*	?	/	10.1%	-98.7%
C=CCn1c(O)c(N=NC(=O)CNC(=O)c2ccco2)c2ccccc21	4.11µM*	6.51µM*	-14.3%	36.7	0.6%	10.9%
Cc1ccccc1OCc1nnc(SCC(=O)Nc2ccc3nc(SCC(=O)Nc4ccccc4)sc3c2)n1C	14.6µM*	?	5.6%	27.1	7.9%	-21.1%
COc1cc(NC(=O)CSc2ccc(-c3ccccn3)nn2)cc(OC)c1	?	?	?	47.1	2.7%	-32.8%
Nc1cc(N)nc(SCC(=O)c2ccc3c(c2)NC(=O)CO3)n1	-15.1%	-1.4%	14.8%	-1.4	2.5%	-1.3%
Cc1ccc(C(=O)Nc2cccnc2)cc1[N+](=O)[O-]	3.7%	-13.8%	3.3%	-16.4	2.6%	-2.1%
N=c1n(CCN2CCOCC2)c2ccccc2n1CC(=O)c1cccc([N+](=O)[O-])c1	23.1µM*	16.4µM*	-16.5%	-1.8	/	-26.7%
COc1ccc(CN2C(=O)C(C)Nc3ncnc(N4CCN(c5ccccn5)CC4)c32)cc1 (configuration not stated)	23.1µM*	?	3.8%	-20.4	5.3%	8.2%
CC(=O)N1CCCC(N2CCN(c3cccc(C(F)(F)F)c3)CC2)C1 (configuration not stated)	2.0%	3.7%	-2.5%	-5.4	/	-39.7%
COC(=O)c1cc2sc(Cl)cc2n1Cc1c(C)cc(C)cc1C	2.0%	4.7%	-15.7%	/	2.0%	2.4%
COc1ccc(Nc2cc3n(c(=O)n2)CCc2cc(OC)c(OC)cc2-3)cc1	?	-2.1%	32.7%	-27.0	/	7.3%
Cc1ccc(NC(=O)c2ccc3c(c2)NC(=O)c2ccccc2S3)c(Cl)c1	3.26µM*	3.66µM*	-7.1%	/	0.0%	-23.4%
COc1cc(C(=O)Nc2nc3ccc(S(=O)(=O)N4CCOCC4)cc3s2)cc(OC)c1OC	-26.1%	?	7.0%	21.7	8.2%	-15.8%
Cc1ccccc1CN1CCCC(C(=O)Nc2ccccc2Oc2cccnc2)C1 (configuration not stated)	?	?	-14.4%	-1.5	2.1%	-31.5%
COc1ccc(-c2nnc(SCC(=O)NCc3ccc(C)cc3)nc2-c2ccc(OC)c(OC)c2)cc1OC	18.4µM*	14.6µM*	?	/	9.3%	-1.0%
Cc1cc(C)c2c(N)c(C(=O)N3CCCCCC3)sc2n1	-24.1%	14.6µM*	3.1%	-17.3	7.1%	-0.8%
COc1ccccc1N1CCN(c2nc3ccccc3nc2C(C#N)C(=O)OC(C)C)CC1 (configuration not stated)	20.6µM*	?	-27.7%	-5.4	10.0%	8.5%
COc1cc(/C=N\NC(=O)c2sc(N)nc2C)cc(OC)c1OC	13µM*	?	-15.8%	-78.8*	9.2%	-18.2%
CCN(CC)c1cc2c(cc1F)c(=O)c(S(=O)(=O)c1cc(C)ccc1C)cn2Cc1ccccc1	18.4µM*	?	0.1%	/	1.2%	-10.6%
O=C(COC(=O)C1CCN(c2ccc(C(F)(F)F)cn2)CC1)Nc1cccc(F)c1	-16.7%	?	18.1%	-2.2	/	11.8%
CCCCS(=O)(=O)c1oc(-c2cccs2)nc1S(=O)(=O)c1ccc(F)cc1	0.581µM*	0.82µM*	5.01µM*	/	6.1%	5.62µM*
CCc1ccc(C2CC(c3ccc(Cl)cc3)=NNC2=O)cc1 (configuration not stated)	?	?	0.0%	-52.5*	7.0%	-8.6%
CCCCn1c(N2CCC(Cc3ccccc3)CC2)nc2c1c(=O)[nH]c(=O)n2C	20.6µM*	23.1µM*	?	?	5.6%	-96.0%
Cn1ccc2c(N3CCCCC3)cc3c(c21)C1CCC3O1 (configuration not stated)	-21.7%	-5.3%	-2.4%	-0.7	/	-2.7%
